Laboratory results taken from PubChem BioAssay AID651815 (National Center for Advancing Translational Sciences (NCATS), 2012).
Hit rate of the full screen: of about 2,100 compounds, about 1,100 (52%) were called active. Inconclusive results (about 29%) are left out. Calls follow the shape of the dose curve; as a rule, active = well fitted inhibition curve with a large enough effect; inconclusive = small, poorly fitted or top-dose-only effect; inactive = no such curve, though single readings can be large or run the other way. The set was probably picked from earlier hits. This is one part of the list.

Molecular target: DNA dC->dU-editing enzyme APOBEC-3F (Homo sapiens) (UniProt Q8IUX4)
Sequence (Q8IUX4 whole entry, looked up): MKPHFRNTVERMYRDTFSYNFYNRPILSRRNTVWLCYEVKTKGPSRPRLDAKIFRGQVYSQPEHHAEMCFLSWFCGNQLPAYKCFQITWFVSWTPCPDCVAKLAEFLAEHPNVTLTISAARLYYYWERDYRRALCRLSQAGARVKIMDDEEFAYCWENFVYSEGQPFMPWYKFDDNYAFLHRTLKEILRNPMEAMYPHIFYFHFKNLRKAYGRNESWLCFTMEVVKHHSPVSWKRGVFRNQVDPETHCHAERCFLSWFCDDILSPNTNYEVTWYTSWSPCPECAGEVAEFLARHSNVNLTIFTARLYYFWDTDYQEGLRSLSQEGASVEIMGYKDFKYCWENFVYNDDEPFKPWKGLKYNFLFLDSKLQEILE
Assay: qHTS for inhibitors of Vif-A3F interactions: Cherry picks counterscreen; also: nearly all actives have a fitted effect of over 65% in size
Details: HeLa A3F-eYFP/Vif cells, eYFP fluorescence, 24 h; series mostly up to 46.1 µM
How it was run: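 HeLa cells stably expressing A3F-eYFP and Vif, cultured overnight, then treated 24 h at 37 degrees C with compounds at several concentrations; yellow fluorescence (488 nm Ex/500-530 nm Em) imaged on Acumen; MG132 positive control.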
Potency is read from the fitted curve at half-maximal effect.

Row | Compound | Potency
1 | NC(=O)c1ccc(NC(=O)C#Cc2ccccc2)cc1 | inactive
2 | CCN(CC(=O)NCc1ccc(F)cc1)C(=O)/C=C/c1ccc(OC)c(S(=O)(=O)NC(C)C)c1 | 4.98 µM (active)
3 | COc1ccccc1NC(=O)C1=C(C)Nc2nc3ccccc3n2C1c1cccs1 (stereo unspecified) | 1.4 µM (active)
4 | COc1ccc(-c2cc3ccccc3oc2=O)cc1NC(=S)NC(=O)c1ccc2c(c1)OCCO2 | 6.51 µM (active)
5 | CC(=O)Nc1ccc(S(=O)(=O)Nc2nc3ccccc3nc2Sc2nncn2C)cc1 | 16.4 µM (active)
6 | CNc1ccc(/C=C/c2ccnc3ccccc23)cc1 | 20.6 µM (active)
7 | O=[N+]([O-])c1ccc(N/N=C/c2sc(N3CCOCC3)nc2-c2ccccc2)c(S(=O)(=O)Nc2ccccc2Cl)c1 | 5.8 µM (active)
8 | O=C(NCc1ccco1)c1cccc2c1C(=O)c1ccc(N3CCC(Cc4ccccc4)CC3)cc1S2(=O)=O | 20.6 µM (active)
9 | C=CCOc1c(Cl)cc(C(=S)N2CCCC2)cc1OCC | 14 µM (active)
10 | CCn1c(SCC(=O)N/N=C/c2ccc(C)s2)nc2ccccc21 | 4.98 µM (active)
11 | CCN(CC)c1ccc2cc(-c3nc(-c4cccs4)no3)c(=O)oc2c1 | 0.291 µM (active)
12 | N#C/C(=C/c1ccc(N2CCCCCC2)o1)c1ccc(Cl)cc1 | 3.66 µM (active)
13 | COc1cc(/C=C(\C#N)c2nc3ccccc3[nH]2)ccc1OCc1ccccc1F | 16.4 µM (active)
14 | C=CCNC(=S)N/N=C/c1ccc(C)cc1C | inactive
15 | Cc1ccc(NC(=O)CSc2nc3ccc(Nc4nc(N5CCOCC5)nc(N5CCOCC5)n4)cc3s2)cc1 | 20.6 µM (active)
16 | COc1ccc(N/C=C/C(=O)c2cc(OC)c(OC)c(OC)c2)cc1 | 0.498 µM (active)
17 | COc1ccc(C2C(C#N)=C(N)Oc3cc(N)ccc32)cc1OC (stereo unspecified) | 12.5 µM (active)
18 | Cc1cc2cc(C#N)c(SCC(=O)Nc3nonc3C)nc2cc1C | 23.1 µM (active)
19 | CC1(C(=O)NCc2ccccc2)Cc2c(-c3cccc(C(N)=O)c3)ccnc2O1 (stereo unspecified) | 7.04 µM (active)
20 | C=C1C(=O)O[C@H]2C1CC[C@@](C)(O)C13C=CC(C)(C21)C1(C3)C(=O)O[C@@H]2C3C(C)=CCC3[C@](C)(O)C[C@H](OC(C)=O)C21 (stereo partly specified) | 17.7 µM (active)
21 | C[n+]1ccc(/C=C/c2c[nH]c3ccccc23)cc1 | 6.51 µM (active)
22 | COc1cccc(C(=O)Nc2ccc(N3CCCC3)cc2)c1 | 5.59 µM (active)
23 | CCCNC(=O)c1ccccc1NC(=O)c1ccc2c(c1)NC(=O)C(C)S2 (stereo unspecified) | 6.27 µM (active)
24 | CCN1/C(=C/c2cccc[n+]2C)Sc2ccc(OC)cc21 | 20.6 µM (active)

Row | Compound | Potency
25 | Cc1ccc(/C=N/NC(=O)CCCOc2ccc(Cl)cc2Cl)cc1 | 4.98 µM (active)
26 | Cc1ccc(C)c(N2CCN(C(=O)c3cccn4c(=O)c5sccc5nc34)CC2)c1 | 15.8 µM (active)
27 | COc1ccc(OC)c(CNc2nc3ccc(C)cc3n3nnnc23)c1 | 8.2 µM (active)
28 | O=C(Nc1ccccc1-c1nc2ccccc2[nH]1)c1ccc(N2C(=O)CCC2=O)cc1 | 16.4 µM (active)
29 | O=C(Cn1c(=O)n(Cc2ccco2)c(=O)c2sc3ccccc3c21)Nc1ccccc1C(F)(F)F | 23.1 µM (active)
30 | C=CCn1c(SCc2c(C)noc2C)nc2cc(C(=O)O)ccc2c1=O | 17.7 µM (active)
31 | COCCNC(=O)C(=O)Nc1ccc2c(c1)N(S(=O)(=O)c1cccs1)CCC2 | 2.23 µM (active)
32 | Cc1nnc(NC(=O)CSc2nc(C(C)C)nc3ccccc23)s1 | 8.86 µM (active)
33 | Cc1ccc2c(Cl)c(C)c(N3CCCC3)nc2n1 | inactive
34 | COc1ccc(-c2cnc3c(NC=O)cc(-c4ccccc4)cn23)cc1OC | 1.77 µM (active)
35 | O=C(NCCc1ccccc1Cl)c1ccc(Cn2c(=O)c3cccn3c3cccnc32)cc1 | 18.4 µM (active)
36 | CCOc1ccccc1Nc1nnc(-c2cc3cc(Cl)ccc3oc2=O)s1 | 5.17 µM (active)
37 | CCOC1=C2CN(S(=O)(=O)c3ccc(C)cc3)[C@H](c3cccc4ccccc34)C[C@H]2C(C#N)(C#N)C(C#N)(C#N)C1 | inactive
38 | COc1ccccc1CNC(=O)c1ccc(Nc2nc3ccccc3n3nnnc23)cc1 | 23.1 µM (active)
39 | CCOC(=O)/C=c1/s/c(=C\c2c(OC)ccc3ccccc23)c(=O)n1CC(=O)NCC1CCCO1 (stereo unspecified) | 9.94 µM (active)
40 | CC1CCN(c2ccc3c(c2)S(=O)(=O)c2cccc(C(=O)NCc4cccc(F)c4)c2C3=O)CC1 | 14 µM (active)
41 | Clc1ccc2c(c1)C(C1=NCCN1)c1ccccc1CS2 (stereo unspecified) | 3.14 µM (active)
42 | N#C/C(=C\c1ccc([N+](=O)[O-])o1)c1nc2ccccc2[nH]1 | 8.2 µM (active)
43 | COC(=O)c1cc(Nc2nc3ccccc3nc2NS(=O)(=O)c2ccc(C)cc2)ccc1Cl | 18.4 µM (active)
44 | CCC(=O)NC(c1ccc(OC)cc1)c1c(O)ccc2ccccc12 (stereo unspecified) | 6.27 µM (active)
45 | N#Cc1ccc(-c2cccs2)nc1SCc1c(F)cccc1Cl | 3.66 µM (active)
46 | C=CCN1C(=O)c2cccc3c(N4CCCCC4)ccc(c23)C1=O | 16.4 µM (active)
47 | Nc1c(C(=O)Nc2ccc(S(=O)(=O)N3CCCC3)cc2)sc2nc3cc4c(cc3cc12)CCC4 | 14.6 µM (active)
48 | CC(NC(=O)/C(C#N)=C/c1ccc([N+](=O)[O-])o1)c1ccccc1 (stereo unspecified) | 18.4 µM (active)

Row | Compound | Potency
49 | Cc1ccc(C(=O)CSC2=C(C#N)C(c3ccco3)C3=C(CCCC3=O)N2)cc1 (stereo unspecified) | 9.94 µM (active)
50 | Cc1ccc2[nH]c(C)c(/C=C/c3cc[n+](C)cc3)c2c1 | 1.77 µM (active)
51 | O=C1NC(c2ccccc2Br)=N/C1=C\c1ccco1 | inactive
52 | O=[N+]([O-])c1ccccc1C1Nc2cccc3cccc(c23)N1 | inactive
53 | N#C/C(=C\c1ccccc1[N+](=O)[O-])C(=O)NCc1ccccc1 | inactive
54 | COc1ccc2oc(=O)c(-c3nc4ccccc4o3)cc2c1 | 14.6 µM (active)
55 | COc1ccc2c(Cl)c(C(=O)N/N=C3\CCCC(=O)C3)sc2c1 | 17.7 µM (active)
56 | Cc1cccc2cc(C#N)c(SCC(=O)N3CC(=O)Nc4ccccc43)nc12 | 7.9 µM (active)
57 | CCc1sc(-c2cc3ccc(O)cc3oc2=O)nc1-c1ccc(C)cc1 | inactive
58 | C[n+]1ccc(/C=C/c2c[nH]c3ccc(F)cc23)cc1 | 8.2 µM (active)
59 | Cc1cc(/C=C2\SC(=S)N(C)C2=O)c(C)n1-c1ccc(O)cc1 | 18.4 µM (active)
60 | CC(=O)Nc1ccc(S(=O)(=O)N2CCSc3ccccc32)cc1 | 2.5 µM (active)
61 | COc1cc(-c2noc(C)c2C#Cc2ccc(N)cc2)cc(OC)c1OC | 0.994 µM (active)
62 | COc1ccc(-c2nnc(SCC(=O)NCc3ccccc3)nc2-c2ccc(OC)c(OC)c2)cc1OC | 5.17 µM (active)
63 | COc1cc2c(cc1OC)C(C)N(C(=O)c1cc(Cl)nc(Cl)c1)CC2 (stereo unspecified) | inactive
64 | Cc1ccc(/C=C/c2ccc(N(C)C)cc2)[n+](C)c1 | 15.8 µM (active)
65 | Cc1cccc(C)c1NC(=S)NC(C)CCc1ccccc1 (stereo unspecified) | inactive
66 | c1ccc2c(c1)nc(NCC1CCCO1)c1nnnn12 (stereo unspecified) | 18.4 µM (active)
67 | C=C(C(=O)c1ccccc1)C(C(=C)C(=O)c1ccccc1)c1ccc(OC)cc1 | 3.96 µM (active)
68 | C=CCOC(=O)C1=C(C)Nc2nnnn2C1c1cccs1 (stereo unspecified) | inactive
69 | CCOC(=O)CCc1ccc(NC(=O)/C=C/c2ccc([N+](=O)[O-])o2)cc1 | 20.6 µM (active)
70 | O=C(Cc1n[nH]c(=O)c2ccccc12)OCC(=O)c1ccc2c(c1)OCCO2 | 2.8 µM (active)
71 | CC[n+]1ccccc1/C=C1\Sc2ccc(C)cc2N1C | 20.6 µM (active)
72 | CN(C)c1ccc(/C=C/C=C/c2ccnc3ccccc23)cc1 | 3.66 µM (active)

Row | Compound | Potency
73 | CN(CC(=O)Nc1ccc(Cl)c(C(F)(F)F)c1)C(=O)c1ccc(S(=O)(=O)N2CCOCC2)cc1 | 4.44 µM (active)
74 | CCS(=O)(=O)N1CCc2cc(C(=O)N3CCN(c4cccc(C(F)(F)F)c4)CC3)ccc21 | inactive
75 | N#CC(C(=S)Nc1ccccc1)c1nc2ccccc2[nH]1 (stereo unspecified) | inactive
76 | Cc1cccc(NC(=O)/C=C/c2ccc([N+](=O)[O-])s2)c1 | 7.31 µM (active)
77 | Cc1ccc(NC(=O)/C(C#N)=C\c2ccc(-c3ccc(Cl)cc3)o2)c(C)c1 | 13 µM (active)
78 | C(=C\c1c[nH]c2ccccc12)/c1ccc2ccccc2n1 | 18.4 µM (active)
79 | Cc1ccc(O)c(Nc2c3ccccc3nc3ccccc23)c1 | inactive
80 | CN(C)c1ccc(C=Cc2nccc3ccccc23)cc1 | 14 µM (active)
81 | Cc1cc(/C=C2\SC(=S)N(Cc3ccco3)C2=O)c(C)n1-c1ccccc1 | 23.1 µM (active)
82 | COc1ccccc1NS(=O)(=O)c1cc([N+](=O)[O-])ccc1N/N=C/c1c(C)[nH]c2ccccc12 | 3.96 µM (active)
83 | COc1cc2c(cc1OC)CN(C(=O)c1cc(=O)c3ccccc3o1)CC2 | 11.2 µM (active)
84 | CCCCOc1ccc(-c2nnn(CC(=O)NCc3ccco3)n2)cc1 | 6.27 µM (active)
85 | COc1ccccc1/C=N/NC(=S)Nc1cccnc1 | inactive
86 | Cc1cc(/C=N/NC(=O)c2cc3ccccc3o2)c(C)n1C | inactive
87 | COc1ccc(NC(=S)NN(C)C(=S)Nc2ccc(OC)cc2)cc1 | 3.14 µM (active)
88 | COc1ccc(/C=N/NC(=O)c2[nH]nc3c2CCc2ccccc2-3)cc1OC | 4.98 µM (active)
89 | COc1ccc(C(=O)c2ccc(OC)c(OC)c2OC)cc1 | 6.27 µM (active)
90 | N#CCc1ccc(NC(=O)/C=C/c2ccc([N+](=O)[O-])o2)cc1 | 11.6 µM (active)
91 | CC[n+]1c(C=C2C=C(C)OC(C)=C2)sc2ccccc21 | 4.61 µM (active)
92 | CCOc1cc(/C=C2\CN(C)C/C(=C\c3ccc(O)c(OCC)c3)C2=O)ccc1O | 2.5 µM (active)
93 | O=[N+]([O-])c1ccc(C2=Nc3cc(Cl)ccc3OC2)cc1 | inactive
94 | CCOC(=O)Cn1c(=O)c(-c2cc(Br)ccc2N)nc2ccccc21 | 11.6 µM (active)
95 | CCN(CC)c1ccc(/C=N/NC(=S)NC)c(O)c1 | inactive
96 | C=C(C(=O)c1ccccc1)C(C)C(=C)C(=O)c1ccccc1 | 3.53 µM (active)
